Bioassay records deposited in PubChem BioAssay by several laboratories.
An excerpt weighted towards active compounds, which were near 2.8% of everything screened.
PolyA inh – inhibitors of polyadenylation in S. cerevisiae; S. cerevisiae SKY197-pL101 polyadenylation reporter, beta-gal luminescence; efflux-impaired pdr1/pdr3 knockout yeast; score 100 = 6 SD above DMSO; activity score, % at 12 µM; 300,000 compounds, 0.02% hits;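 active means lowest replicate activity score at least 50, where 100 means six control SD above control mean; inconclusive means lowest score under 50 but half or more replicates reach 50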;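 further: yeast exposed to compound for 9 h at 30 °C; higher score means more reporter readthrough which indicates perturbed polyadenylation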
pCIP destab – compounds decreasing mouse p/CIP protein stability | decrease of EGFP signal, % at 10 µM | 290,000 compounds, 0.01% hits | F442A p/CIP-EGFP cells, EGFP fluorescence, 16 h | Q05BA5;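 active means EGFP signal decrease of at least 30% at 10 µM or well 3 SD below plate mean, unless failing retest; inactive means the rest, including hits failing retest or dose response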
HIF activator – HIF pathway transcriptional activation; AID 1910; U2OS HRE-luciferase reporter, luminescence; normalized: DMSO 0%, desferrioxamine 100%; activation, % at 7.5 µM (by protocol); 300,000 compounds, 0.32% hits;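 active means mean activation of at least 10% of the iron chelator positive control signal, with at least half of replicates also reaching 10%; inconclusive means mean and replicate majority disagree about reaching 10%; inactive means mean and most replicates under 10%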
Platelet DG rel – platelet dense granule release activity; human platelet-rich plasma, SFLLRN dense granule ATP release, luminescence; inhibition, %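 (compounds screened at 7.5 µM in platelet-rich plasma)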; 300,000 compounds, 0.22% hits; AID 1663;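 active means mean replicate score, as percent of positive control, at or above 50; inconclusive means mean below 50 but at least one replicate at or above 50; inactive means mean and every replicate below 50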
AHR act – human AHR activation; activation, % at 5 µM; 320,000 compounds, 2.5% hits; AHR-responsive luciferase reporter cells, luminescence; AID 2796; in the data active means activation above about 47%;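 further: 0% = vehicle wells and 100% = reference agonist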
Target sequence (P35869 whole entry, looked up): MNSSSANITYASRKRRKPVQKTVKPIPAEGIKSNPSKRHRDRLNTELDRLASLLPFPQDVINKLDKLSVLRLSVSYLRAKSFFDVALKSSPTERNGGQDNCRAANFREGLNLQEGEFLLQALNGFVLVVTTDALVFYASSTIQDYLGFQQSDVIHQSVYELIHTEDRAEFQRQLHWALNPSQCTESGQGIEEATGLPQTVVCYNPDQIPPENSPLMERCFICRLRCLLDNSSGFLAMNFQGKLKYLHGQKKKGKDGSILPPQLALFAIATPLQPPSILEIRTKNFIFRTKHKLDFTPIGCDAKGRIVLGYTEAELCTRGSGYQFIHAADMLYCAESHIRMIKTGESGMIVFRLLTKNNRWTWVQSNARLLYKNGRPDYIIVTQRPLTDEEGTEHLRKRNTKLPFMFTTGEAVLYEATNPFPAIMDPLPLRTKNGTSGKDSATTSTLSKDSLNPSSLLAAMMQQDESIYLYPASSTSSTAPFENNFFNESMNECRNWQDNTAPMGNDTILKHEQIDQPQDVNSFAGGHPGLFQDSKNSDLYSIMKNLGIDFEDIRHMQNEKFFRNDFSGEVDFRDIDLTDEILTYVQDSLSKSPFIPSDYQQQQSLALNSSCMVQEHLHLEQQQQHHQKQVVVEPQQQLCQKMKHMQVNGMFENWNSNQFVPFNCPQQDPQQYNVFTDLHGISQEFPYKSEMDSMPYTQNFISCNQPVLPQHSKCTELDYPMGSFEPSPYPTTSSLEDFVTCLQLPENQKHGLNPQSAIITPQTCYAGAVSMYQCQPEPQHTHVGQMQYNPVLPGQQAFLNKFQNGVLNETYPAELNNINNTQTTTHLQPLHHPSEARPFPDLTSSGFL
Active calls of the source: *.

For CC(C)(C)c1ccc(NNC(=O)C2CCC2)cc1 the results were PolyA inh 0, pCIP destab -5, HIF activator 0, Platelet DG rel -2 and AHR act 73*.
`CC(=O)Nc1c(-c2ccc3ccccc3c2)nc2ccccn12` gave PolyA inh -11, pCIP destab -6, HIF activator 2 and AHR act 51*.
`Cc1sc2nc(SCC(=O)N3CCCC3)[nH]c(=O)c2c1C` gave PolyA inh -4, pCIP destab -4, HIF activator 0, Platelet DG rel 18 and AHR act 59*.
For Cc1ccc(/C=C(\C#N)c2nn(-c3ccccc3)c(N)c2C#N)cc1 the results were PolyA inh -15, pCIP destab -5, HIF activator 9.8*, Platelet DG rel 17 and AHR act 0.
Screening CCCCOC(=O)c1ccc(NC(=O)C(=O)NCc2cccnc2)cc1 returned PolyA inh 5, pCIP destab -20, HIF activator 25*, Platelet DG rel -5 and AHR act 7.
O=C(NC(=S)Nc1ccccc1O)c1ccc(-c2ccc(Cl)cc2)o1 was read as PolyA inh -32, pCIP destab -4, HIF activator 1, Platelet DG rel -2 and AHR act 67*.
`COc1ccc(/C(C)=N/NC(=S)NCc2ccco2)cc1` gave PolyA inh 1, pCIP destab 0, HIF activator -1, Platelet DG rel -12 and AHR act 63*.
COc1ccccc1-c1sc2cc3c(cc2c1C#CCO)OCO3 was read as AHR act 67*.
Screening Cn1c(-[n+]2c(-c3ccccc3)cc(-c3ccccc3)cc2-c2ccccc2)nc2c([N+](=O)[O-])cccc21 returned PolyA inh -20, pCIP destab 3, HIF activator -22, Platelet DG rel -3 and AHR act 68*.
COc1ccc(CNC(=O)CN(CC2CCCO2)C(=O)CNS(=O)(=O)c2ccccc2)cc1 (centres undefined) was read as PolyA inh 2, pCIP destab -3, HIF activator 0, Platelet DG rel -4 and AHR act -2.
`COc1ccc(N2CCN(C(=O)COC(=O)Cc3ccc(F)cc3)CC2)cc1` gave PolyA inh 1, HIF activator 0, Platelet DG rel 5 and AHR act 3.
`CCCCNC(=S)N/N=C/c1ccc(C)s1` gave PolyA inh -18, pCIP destab -7, HIF activator 3, Platelet DG rel 1 and AHR act 75*.
`CCOc1ccc(S(=O)(=O)Nc2cc(S(=O)(=O)N3CCOCC3)ccc2OC)cc1` gave AHR act -2.
For CCOc1ccc(CCNC(=O)COC(=O)C2CC2)cc1OCC the results were PolyA inh -13, HIF activator -1, Platelet DG rel -1 and AHR act 1.
For Cc1ccc(O)c(-c2cc(-c3ccccc3F)[nH]n2)c1 the results were PolyA inh -4, pCIP destab -7, HIF activator 2, Platelet DG rel -30 and AHR act 27.
Screening COc1cc(N2CCCC2)c(OC)cc1/C=C1/NC(=S)NC1=O returned PolyA inh 8, pCIP destab -373, HIF activator 0, Platelet DG rel 0 and AHR act 66*.
Screening CCOc1ccccc1N=NC1C(=O)N(C(N)=S)N=C1C (centres undefined) returned PolyA inh -11, pCIP destab -7, HIF activator 0, Platelet DG rel 3 and AHR act 65*.
C/C(=N\Nc1ccc(F)cc1)c1ccncc1 was read as PolyA inh 17, pCIP destab -6, HIF activator 0, Platelet DG rel 4 and AHR act 33.
CCc1cc2c3c(c(=O)oc2cc1O)CCCC3 was read as PolyA inh -22, pCIP destab -2, HIF activator -41, Platelet DG rel 2 and AHR act 76*.
Cc1cccc(NC(=O)/C=C/c2ccc([N+](=O)[O-])s2)c1 was read as PolyA inh 16, pCIP destab -13, HIF activator 4, Platelet DG rel -9 and AHR act 29.
CCCCC(=O)Nc1nn(CC)c2nc3c(C)cccc3cc12 was read as PolyA inh 5, pCIP destab -1, HIF activator 0, Platelet DG rel -1 and AHR act 19.
For CC1=NN(c2ccc(C(F)(F)F)cn2)C(=O)C1 the results were PolyA inh 0, pCIP destab -7, HIF activator 0, Platelet DG rel 5 and AHR act 51*.
Screening Cc1cccc(NC(=S)NNC(=O)c2cccc([N+](=O)[O-])c2)c1 returned PolyA inh 6, pCIP destab -1, HIF activator 1, Platelet DG rel 14 and AHR act 0.
CCn1nc(C(=O)OCC(=O)Nc2ncc(Cl)c(C)c2Cl)c2ccccc2c1=O was read as PolyA inh -19, pCIP destab -11, HIF activator 0, Platelet DG rel -17 and AHR act 1.
`COc1cc(NC(=O)COc2ccc(Cl)cc2)ccc1NC(=O)C(C)C` gave PolyA inh 8, pCIP destab -7, Platelet DG rel 0 and AHR act 4.
Screening CC(C)c1ccc2oc(=O)cc(CN3CCOCC3)c2c1 returned PolyA inh -21, pCIP destab -7, HIF activator 40*, Platelet DG rel 5 and AHR act 5.
For COc1cccc(OC)c1C(=O)Nc1ccccc1N1CCCCC1 the results were PolyA inh -16, pCIP destab -15, HIF activator 0, Platelet DG rel 15 and AHR act 3.
`CN(C)C(=O)Nc1ccccc1CC[N+](=O)[O-]` gave PolyA inh 8, pCIP destab 3, HIF activator 1, Platelet DG rel 0 and AHR act 12.
For NC(=O)CCCn1c(C(=O)c2ccc(Cl)cc2)c2ccc(C(F)(F)F)cc2[n+]1[O-] the results were PolyA inh -6, HIF activator 2, Platelet DG rel -1 and AHR act 61*.
For CCN(CCCNC(=O)Cn1ncc2c([nH]c3ccc(C)cc32)c1=O)c1ccccc1 the results were PolyA inh -2, pCIP destab 0, HIF activator 0, Platelet DG rel -2 and AHR act 3.
Screening O=C(Nc1c(O)c2ccccc2[nH]c1=O)c1ccco1 returned PolyA inh 37, pCIP destab -13, HIF activator 0, Platelet DG rel 0 and AHR act 78*.
CCn1nc(NC(=O)c2cccs2)c2cc3ccccc3nc21 was read as PolyA inh -29, pCIP destab -5, HIF activator 0, Platelet DG rel 3 and AHR act 48*.
